KCNQ2 inh = KCNQ2 (rat) channel inhibition | actives 1.1% (n = 310,000) | O88943 | CHO-K1 KCNQ2, FluxOR thallium flux, 20 min; stronger effect = lower value | AID 2156 | B-score at 10 µM;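 active = fluorescence ratio B-score at most minus 3 library SDs, with starting brightness B-score within 2 library SDs, cut at about -5.5 in these data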
KCNQ2 pot = KCNQ2 (rat) channel potentiation; CHO-K1 KCNQ2, FluxOR thallium flux fluorescence; stronger effect = higher value; B-score at 10 µM; actives 0.54% (n = 310,000); AID 2239;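 active = fluorescence ratio B-score at least 3 SD of library B-scores, with initial fluorescence B-score within 3 of them, cut at about 5.3 in these data; same plate scores as AID 2156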;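 note: B-score of peak minus minimum over baseline fluorescence ratio after K+ and Tl+ stimulus; positive B-score means potentiation of KCNQ2 with more thallium influx and brighter signal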
Each line names hits and unclear results; the compound was inactive in the other large screens. Only some compounds are listed: those with a hit (about 1.6% of all), similar ones and a draw of the others.

Cc1ccc(C)c(NC(=O)c2ccccc2C(=O)c2ccccc2)c1	KCNQ2 inh -6.01
COc1ccccc1N1CCN(C(=O)CSc2nc(-c3ccccc3)cc(=O)[nH]2)CC1	none (no result: KCNQ2 pot)
COC(=O)c1sc2nc(N3CCCCC3)c3c(c2c1N)CCCC3	none
CCC(C(=O)NCc1ccco1)n1nc(C)n2c(cc3occc32)c1=O (configuration not stated)	none
Cc1ccc(Cl)cc1NS(=O)(=O)c1ccc2oc(=O)ccc2c1	none (no result: KCNQ2 pot)
O=C(Nc1ccccc1N1CCCC1)c1cc(Cl)ccc1Cl	KCNQ2 inh -5.74
COc1ccc(C(CNC(=O)c2oc3ccc(F)cc3c2C)N2CCCCC2)cc1 (configuration not stated)	KCNQ2 inh -6.29
COC(=O)[C@H](C)NC(=O)NC1CCCc2ccccc21 (some centres not stated)	KCNQ2 inh -6.47
O=C(C1COc2ccccc2O1)N1CCN(c2ccccc2Cl)CC1 (configuration not stated)	KCNQ2 inh -7.4
COc1coc(C(O)CN)cc1=O (configuration not stated)	none
Cc1cc(C)nc(SCc2nnc(SCc3ccc([N+](=O)[O-])cc3)n2Cc2ccco2)n1	KCNQ2 inh -5.8
CCn1cnc2c([N+](=O)[O-])c(NS(=O)(=O)c3ccc(C)cc3)ccc21	none
OCCC1CN(CC2CCCCC2)CCN1C1CCCC1 (configuration not stated)	none
COCCOC(=O)C1=C(C)NC(SCC(=O)NC(C)(C)C)=C(C#N)C1c1ccco1 (configuration not stated)	none
O=C(Nc1ncc([N+](=O)[O-])s1)c1cccc([N+](=O)[O-])c1	none
COC(=O)CC1COc2ccccc2N1C(=O)c1ccc(Br)cc1 (configuration not stated)	none (no result: KCNQ2 pot)
CC1C/C(=C\c2ccccc2[N+](=O)[O-])c2nc3ccccc3c(C(=O)O)c2C1 (configuration not stated)	KCNQ2 inh -5.78
Cc1cccn2c(=O)nc(SCC(=O)N3CCN(c4ccccc4)CC3)nc12	none (no result: KCNQ2 pot)
COC(=O)c1c2c(nc3ccccc13)CCC2	none
CC(C(=O)NCc1ccccc1)n1cc([N+](=O)[O-])cn1 (configuration not stated)	none (no result: KCNQ2 pot)
c1ccc(-c2cn(-c3ccccc3)c3ncnc(NCCCN4CCOCC4)c23)cc1	KCNQ2 inh -5.6
CCc1ccc(OCC(=O)NNC(=O)c2cc(S(=O)(=O)N(C)C)ccc2N2CCCC2)cc1	none
CCOc1ccc(NC(=O)NNC(=O)c2ccc(CC)s2)cc1	none (no result: KCNQ2 pot)
CN1CCOc2ccc(S(=O)(=O)NCCc3ccc(Cl)cc3)cc21	KCNQ2 inh -6.7
O=C1c2ccsc2SCCN1Cc1c(F)cccc1Cl	none (no result: KCNQ2 pot)
Cc1ccc(NC(=O)C2=C(C(=O)O)CCCC2)cc1Br	none (no result: KCNQ2 pot)
NC(=O)c1cc(NC(=O)CCNS(=O)(=O)c2cccc(C(F)(F)F)c2)cc(C(N)=O)c1	none (no result: KCNQ2 pot)
Fc1ccc(NC(=S)Nc2nccs2)cc1	KCNQ2 pot 7.3
CC(NC(=O)c1ccc2c(c1)C(=O)N(Cc1cccnc1)C2=O)c1ccccc1 (configuration not stated)	none (no result: KCNQ2 pot)
O=C(NCCOc1ccc(Cl)cc1)c1ccc2ccccc2n1	KCNQ2 inh -6.3
COc1cccc(-n2c(SCc3cc(=O)oc4cc(O)c(O)cc34)nc3ccccc3c2=O)c1	KCNQ2 inh -6.1
Cc1nc2c(c(=O)n1CCC1=CCCCC1)c1nc3ccccc3nc1n2/N=C/c1ccccc1	KCNQ2 inh -5.7
N/C(CC1CC1(Cl)Cl)=N\OC(=O)c1ccccc1 (configuration not stated)	KCNQ2 inh -8.6
Cc1[nH]c2ccc(C(=O)N3CCN(c4cccc(Cl)c4)CC3)cc2c1C	KCNQ2 inh -6.19
COc1cccc(NC(=O)n2nc(N)cc2-c2ccc(Cl)cc2)c1	KCNQ2 inh -5.7
COC(=O)/C=C/c1ccc2c(c1)OCO2	none
Cc1ccc(C)c(Nc2nn3c(=O)c4ccc(C(=O)NCc5cccnc5)cc4nc3s2)c1	none
CN(C(=O)COn1nnc2ccc(S(=O)(=O)N3CCOCC3)cc21)c1ccccc1	none
Cc1ccc2c(c1)N(C(=O)CCC(=O)NCc1ccccc1)CC(C)O2 (configuration not stated)	none (no result: KCNQ2 pot)
CC1(C)CC(=O)C(C(C2=C(O)CC(C)(C)CC2=O)c2cccnc2)C(=O)C1 (configuration not stated)	none
O=C(COc1ccc(F)cc1Cl)Nc1ccc(S(=O)(=O)Nc2nccs2)cc1	none
CCCN(CCC)C(C(=O)Nc1cccc(OC)c1)c1ccccc1 (configuration not stated)	KCNQ2 inh -5.9
O=C(O)C1C2C=CC(C2)C1C(=O)NCc1ccc(Cl)c(Cl)c1 (configuration not stated)	none
N/C(=N\OC(=O)c1cc(-c2ccccc2)nc2ccccc12)c1cccnc1	none (no result: KCNQ2 pot)
Cc1cccn2c(=O)c3cc(C(=O)NCc4cccnc4)c(=N)n(CC4CCCO4)c3nc12 (configuration not stated)	none
CC(NC(=O)C(C)N1CCN(Cc2ccccc2)CC1)c1ccccc1 (configuration not stated)	none
CC(C)N(Cc1nc(-c2ccc(Cl)cc2)no1)C(=O)C(c1ccccc1)c1ccccc1	KCNQ2 inh -6.21
CSc1ccc(CNCC2CCCO2)cc1 (configuration not stated)	none
Cc1cc2ccccn2c1C(=O)c1ccncc1	none
C=CCOC(=O)C1=C(C)N=C2SCCC(=O)N2C1c1ccc(OC(=O)c2ccco2)cc1 (configuration not stated)	none (no result: KCNQ2 pot)
CCc1ccc(NC(=O)CSCc2nc(N)nc(Nc3ccccc3CC)n2)cc1	KCNQ2 pot 15
CC[C@H](C)[C@H](NC(=O)c1ccccc1)C(=O)NC(CC(=O)O)c1ccc(F)cc1 (some centres not stated)	none
O=C(NC(=S)Nc1ccccc1)c1cccs1	none
O=C(c1ccco1)n1nc(-c2ccccc2)nc1NCc1ccco1	none
Cc1ccc(S(=O)(=O)N2CCCC2)cc1C(=O)N1CCC(C)CC1	none
COc1ccc(CC(=O)NCc2nnc(SCCOc3ccccc3)n2C)cc1	none (no result: KCNQ2 pot)
Cc1cc2ccccn2c1C(=S)NC(=O)c1ccccc1	KCNQ2 pot 18.6

Screening results as filed in PubChem.
